For 14 compounds, Potency results are on record in PubChem BioAssay (NCATS).

Records with an inconclusive call do not appear. Where a call stands in place of a potency, no number is given. Active and inactive are the calls of the source. The call rests on the fitted dose curve; in most records, active means well fitted inhibition curve with a large enough effect; inconclusive means small, poorly fitted or top-dose-only effect; inactive means no such curve, though single readings can be large or run the other way.
Potency means the concentration at half of the fitted maximal effect.

The nature of this experiment: qHTS assay to identify inhibitors of the type 1 interferon - major histocompatibility complex class I in skeletal muscle: Counter screen cell viability and HiBit confirmation (AID 1347412). Further: nearly all actives have a fitted effect of over 60% in size. The note with it: iHSKM muscle cells + IFN-b, HiBiT or CellTiter-Glo, 24 h; Potency: HiBiT unless noted; Viability, at 45.9 µM (top of the series). The procedure, abridged: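 After 24 h with human IFN-beta (4 ng/ml) and compound titrations (top 46 uM final, 1:3, 12 points), HLA-B HiBit myoblasts were lysed for either Nano-Glo HiBiT luminescence or CellTiter Glo viability on paired plates.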
Consider `C[C@]12CCC(=O)C=C1CC[C@H]1[C@@H]3CC[C@](O)(C(=O)CO)[C@@]3(C)C[C@H](O)[C@@]12F`, for which the Potency result was “inactive”.

`CCCCC(=O)O[C@]1(C(=O)CO)CC[C@H]2[C@@H]3CCC4=CC(=O)CC[C@]4(C)[C@H]3[C@@H](O)C[C@@]21C`: the Potency entry is “inactive”.

As to `COc1cccc2c1C(=O)c1c(O)c3c(c(O)c1C2=O)C[C@@](O)(C(C)=O)C[C@@H]3O[C@H]1C[C@H](N)[C@H](O)[C@H](C)O1`, the Potency was 0.442 µM (active).

For `COc1cc(C=C2CCC/C(=C\c3ccc(O)c(OC)c3)C2=O)ccc1O`, the Potency entry is “inactive”.

Take `CC(C)n1nc(-c2cc3cc(O)ccc3[nH]2)c2c(N)ncnc21`: the Potency was 3.52 µM (active).

Take `C[C@H]1C[C@H]2[C@@H]3CCC4=CC(=O)C=C[C@]4(C)[C@@]3(Cl)[C@@H](O)C[C@]2(C)[C@@]1(O)C(=O)CO`: the Potency result is “inactive”.

Regarding `CC(=O)OCC(=O)[C@@]12N=C(C)O[C@@H]1C[C@H]1[C@@H]3CCC4=CC(=O)C=C[C@]4(C)[C@H]3[C@@H](O)C[C@@]12C`, the Potency entry was “inactive”.

For the compound `CCCCC(CC)CN=C(N)NC(N)=NCCCCCCN=C(N)NC(N)=NCC(CC)CCCC` (centres undefined), the Potency is 22.2 µM [Viability] (active).

As to `CC(=O)OCC(=O)[C@@]1(OC(C)=O)[C@@H](C)C[C@H]2[C@@H]3C[C@H](F)C4=CC(=O)C=C[C@]4(C)[C@@]3(F)[C@@H](O)C[C@@]21C`, the Potency result is “inactive”.

On to `C[C@]12C=CC(=O)C=C1[C@@H](F)C[C@@H]1[C@@H]2[C@@H](O)C[C@@]2(C)[C@H]1CC[C@]2(O)C(=O)CO`, for which the Potency result was “inactive”.

`CCCC(=O)O[C@]1(C(=O)CO)CC[C@H]2[C@@H]3CCC4=CC(=O)CC[C@]4(C)[C@H]3[C@@H](O)C[C@@]21C`: the Potency result was “inactive”.

As for `C[C@]12C=CC(=O)C=C1CC[C@@H]1[C@@H]2[C@@H](O)C[C@@]2(C)[C@H]1CC[C@]2(O)C(=O)CO`, the Potency result was “inactive”.

Turning to `CC(=O)OCC(=O)[C@@]12OC(C)(C)O[C@@H]1C[C@H]1[C@@H]3C[C@H](F)C4=CC(=O)C=C[C@]4(C)[C@@]3(F)[C@@H](O)C[C@@]12C`, the Potency result is “inactive”.

For the compound `CC(=O)OCC(=O)[C@@]1(O)CC[C@H]2[C@@H]3CCC4=CC(=O)C=C[C@]4(C)[C@H]3[C@@H](O)C[C@@]21C`, the Potency result was “inactive”.
